Assay outcomes: PubChem BioAssay, several laboratories
SARS 3CLpro inh: SARS-CoV 3CLpro protease inhibitors, primary screen, biochemical, quenched FRET. Replicase polyprotein 1ab (Severe acute respiratory syndrome coronavirus), P0C6X7. recombinant SARS-CoV 3CLpro, quenched FRET peptide cleavage. inhibition, % at 6 µM. 290,000 tested, 0.14% active. AID 1706, 2009; in the data active = inhibition above about 12%
RecA splice inh: Mtb RecA intein splicing inhibitors, primary screen, biochemical, fluorescence, HTS. 290,000 tested, 0.75% active. inhibition, % (no concentration beside the values). Protein RecA (Mycobacterium tuberculosis (strain ATCC 25618 / H37Rv)), P9WHJ3. cell-free RecA intein splicing; in the data active = inhibition above about 30%;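 note: 0% = vehicle wells and 100% = reference inhibitor control wells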
CCHF vOTU inh: CCHFV vOTU protease inhibitors, primary screen, biochemical, Pep-AMC substrate, fluorescence; Crimean-Congo hemorrhagic fever virus L polyprotein viral ovarian tumor (vOTU) protease …; AID 651958, 2012; inhibition, % at 11.5 µM; 370,000 tested, 0.55% active; in the data active = inhibition above about 30%; note: 0% = vehicle wells with enzyme and 100% = no enzyme wells
SSB-PriA inh: inhibitors of Klebsiella pneumoniae PriA binding to SSB C-terminal tail, primary screen, biochemical, AlphaScreen; PriA–SSB C-terminal tail interaction (Klebsiella pneumoniae); AlphaScreen SSBct-PriA binding, biotinylated peptide; inhibition, % at 33 µM; 430,000 tested, 0.6% active; AID 1272365, 2023; in the data active = inhibition mostly above about 37%, no sharp cut-off; inactive = mostly below about 20%;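 note: plate controls were negative control peptide for no effect and reference peptide for full effect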
VHR inh abs: VHR1 phosphatase inhibitors, primary screen, biochemical, absorbance, uHTS | Dual specificity protein phosphatase 3 (Homo sapiens), P51452 | recombinant VHR phosphatase, pNPP absorbance | inhibition, % at 13.3 µM | 290,000 tested, 0.52% active; in the data active = inhibition above about 50%
Target sequence (P51452 whole entry, looked up): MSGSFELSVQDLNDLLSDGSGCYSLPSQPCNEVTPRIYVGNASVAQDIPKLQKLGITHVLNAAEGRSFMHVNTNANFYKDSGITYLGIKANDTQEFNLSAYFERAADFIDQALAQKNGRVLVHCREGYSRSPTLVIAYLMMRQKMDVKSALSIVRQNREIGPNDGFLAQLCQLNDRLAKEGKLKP
* hit, by the source's call; / = no result shown; ! = repeats disagree. In the library only some 1.7% were active in any assay of this set; here they are far more common.

SMILES	SARS 3CLpro inh	RecA splice inh	CCHF vOTU inh	SSB-PriA inh	VHR inh abs
CC(=O)C(=Nc1ccccc1Cl)NNc1ccc(Cl)cc1	1	17	4	50*	4
CSc1ncc(-c2ccc(C)cc2)n1-c1ccccc1C	/	/	/	58*	/
CCN(CC)c1ccc(NC(=O)CCS(=O)(=O)c2ccc(Br)cc2)c(C)c1	1	-9	5	8	52*
CC[n+]1c(C)sc2c3ccsc3ccc21	5	1	-3	-5	51*
O=C(Cc1csc(NC(=O)c2ccc(=O)[nH]c2)n1)NCc1ccccn1	/	/	/	-20	/
O=C(C1CCCCC1)N1C[C@H](n2cc(-c3ccc(F)cc3)nn2)[C@@H](O)C[C@@H]1c1ccc(Cl)cc1	/	/	4	/	/
Cn1c(C(=O)c2ccccc2[N+](=O)[O-])nc2ccccc21	1	-4	-7	39*!	20
O=C(O)CN1C(=O)/C(=C\c2ccc(OC(=O)c3ccco3)cc2)SC1=S	0	30*	14	-14	-11
CN(C)CCCn1cnc2c(c1=N)C(c1ccccc1)c1ccc3ccccc3c1O2 (centres undefined)	-20	6	-15	51*	16
CCOc1ccc(NC(=O)CC(NCc2ccccn2)C(=O)O)cc1 (centres undefined)	2	-17	1	96*	16
O=C(NNC(=S)NC(=O)c1cccnc1)c1ccc(F)cc1	6	-1	10	-7	17
COc1cc2c(cc1OC)C(C)N(C(=O)c1cc3ccccc3o1)CC2 (centres undefined)	-1	-4	4	5	51*
COc1ccc(OC)c(NC(=O)N2CCN(c3ccc(-n4cccn4)nn3)CC2)c1	/	/	/	-2	/
Nc1ccc2nc[nH]c2c1	-1	49*	24	-2	14
COc1ccc(C(=O)OCC(=O)Nc2nnc(-c3ccccc3)o2)cc1	-1	-6	14	0	10
COc1ccc(NC(=O)Cc2csc(Nc3cccc(C(F)(F)F)c3)n2)cc1OC	/	/	/	17*	/
O=C(NC(NC1CCS(=O)(=O)C1)C(=O)c1cccs1)c1ccccc1 (centres undefined)	0	0	2	-5	28
CC(NC(=O)CN1CCN(c2ncccn2)CC1)c1ccc(F)cc1 (centres undefined)	1	-2	3	-18	22
NC(=O)c1c(NC(=O)CCCC(=O)O)sc2c1CCCCCC2	1	0	15	-4	45
O=C(CCSc1nnc2scc(-c3ccc(Cl)cc3)n12)Nc1cccc(-c2nc3ccccc3s2)c1	/	/	/	-13	/
CC1CC(C)CN(C(=O)c2ccc3c(c2)N(Cc2ccccc2)CCS3)C1 (centres undefined)	0	35*	/	-3	6
Cn1c(=O)c2c(O)cc(=O)n(-c3ccccc3)c2n(C)c1=O	-4	/	4	-7	51*
COc1ccc(OC)c(N2C(=O)C(Cl)=C(N3CCOCC3)C2=O)c1	-1	70*	0	-12	-8
Cc1cc(C)c(Cn2cnc(-c3ccc([N+](=O)[O-])cc3)c2)c(C)c1	3	-5	11	50*	34
CC(C)Sc1ccc2nn(CC(=O)Nc3cccc(F)c3)c(=O)n2n1	/	/	/	-10	/
SMILES	SARS 3CLpro inh	RecA splice inh	CCHF vOTU inh	SSB-PriA inh	VHR inh abs
COc1ccc(NC(=O)CSc2nccn2Cc2ccccc2)cc1	-3	2	-1	46*	-10
CCOc1ccc2nc(N(CCN(C)C)C(=O)c3ccc4c(c3)CCCC4)sc2c1	0	12	/	55*!	-8
COC(=O)c1ccccc1C(=O)N1CCC(CSC2=NCCS2)CC1	/	/	/	8	/
CCN(CC)c1ccc(C=NNC(=O)c2nnn(-c3nonc3N)c2C(C)C)c(O)c1	/	/	/	2	/
O=C(c1ccoc1)N1C2C=CCC1CC2 (centres undefined)	/	/	/	-14	/
O=C(CN1C(=O)S/C(=C\c2cccs2)C1=O)Nc1ccc(C(=O)O)c(O)c1	14*	3	23	9	-5
COC1(CN)CCSC1 (centres undefined)	/	/	/	3	/
Nc1cc(=O)[nH]c(=O)n1-c1ccc(F)c(Cl)c1	/	/	/	9	/
CCOc1ccccc1CN1CCNC(=O)C1CC(=O)NC1CCCCCC1 (centres undefined)	-3	-3	-5	4	-4
COC(=O)C(C)Sc1ncnc2c1nnn2-c1ccc(F)cc1 (centres undefined)	5	53*	-14	-13	21
COc1cc(/C=C2\SC(N)=NC2=O)ccc1OCC(=O)Nc1ccc(C)cc1	3	-3	20	/	14
CSc1ccccc1C(=O)Nc1cc(C)nn1-c1nc2c(cnn2-c2ccc(F)cc2)c(=O)[nH]1	/	/	/	41*	/
CN(C)c1cccc(NC(=O)CCc2ccccc2)c1	2	-1	12	54*	-12
CCN(CC)C(=O)CSc1nnc(COc2ccc(OC)cc2)n1N	1	-4	15	12	15
COc1cc2c(cc1OC)C(C1C(=O)CC(C)(C)CC1=O)N(C(=O)CCl)CC2 (centres undefined)	-3	-7	-46	2	-13
CC(=O)c1ccc(Nc2nc(-c3cccnc3)cs2)cc1	2	-2	-2	-9	8
COc1ccc(NC(=O)CN2CCN(CC(=O)Nc3ccc(OC)c(OC)c3)CC2)cc1	0	/	18	4	22
Cc1nc2c([nH]1)CC(C(=O)NC1c3ccccc3CC1O)CC2 (centres undefined)	/	/	/	-4	/
O=C(O)c1ccc(N(Cc2ccccc2)S(=O)(=O)c2ccccc2)cc1	3	0	-12	2	59*!
COc1ccc(OCC(=O)Nc2ccc3c(c2)CC(=O)N3)cc1	/	/	/	-19	/
CCc1nnc(NC(C)=O)s1	/	/	/	-11	/
CC(=O)NC(c1ccccc1)c1cc([N+](=O)[O-])c2cccnc2c1O (centres undefined)	-2	11	25	44*	-9
O=C(Nc1nnc(S(=O)(=O)Nc2ccccc2)s1)c1ccccc1Cl	2	3	8	0	-2
COc1ccc(-c2nc(C#N)c(N3CCCN(C)CC3)o2)cc1	/	/	/	69*	/
O=C(CSc1cccc(C(F)(F)F)c1)NC(=O)c1ccccc1	-1	0	12	-14	51*
COC(=O)/C=C1/SC(=NNC(=O)c2ccc(OC)cc2)NC1=O	/	/	/	5	/
CN(C(=O)C(=O)Nc1nc(-c2ccccn2)cs1)C1CCSC1 (centres undefined)	/	/	/	138*	/
O=C1C=C(N2CCOCC2)c2cccc3cccc1c23	/	/	11	/	/
